Experimental findings from PubChem BioAssay (EPA / NIEHS) are described below.

The nature of test [1]: BSK_MyoF_SRB: Viability Assessment in the BioMAP Diversity Plus: MyoF Assay (AID 2284267).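 Also: total protein by SRB absorbance in parallel cultures as cytotoxicity measure; cells assessed 24 h after compound addition.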 As to conditions: primary human lung fibroblasts. Put shortly: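 Confluent human lung fibroblasts were exposed to test chemicals for 24 h. Parallel wells were then fixed in 10% TCA, stained with 0.1% sulforhodamine B and measured at 560 nm. DMSO served as baseline for curve fitting.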

Read-out in test [2]: Matrix Metallopeptidase 1 (MMP1), MMP1 (gene 4312)
The test is described as follows: BSK_MyoF_MMP1: BioMAP Diversity Plus: MyoF Assay for Matrix Metallopeptidase 1 (MMP1) Biomarker Activity (AID 2284268). As to conditions: primary human lung fibroblasts. Put shortly: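 Human lung fibroblasts (MyoF system) exposed to chemical for 24 h in 96-well format; MMP1 biomarker quantified by ELISA, with activity fitted in the positive direction relative to DMSO baseline.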

Read-out in test [3]: TIMP metallopeptidase inhibitor 1 (TIMP1), TIMP1 (gene 7076)
The experiment in a line: BSK_MyoF_TIMP1: BioMAP Diversity Plus: MyoF Assay for TIMP metallopeptidase inhibitor 1 (TIMP1) Biomarker Activity (AID 2284269). As to conditions: primary human lung fibroblasts. Put shortly:
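Fibroblasts from human lung are dosed with chemical, cultured 24 h, and assayed for TIMP-1 by ELISA. Increases over the DMSO baseline are scored, with SRB total-protein staining run in parallel for cytotoxicity.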

Read-out in test [4]: Matrix Metallopeptidase 1 (MMP1), MMP1 (gene 4312)
The experiment in a line: BSK_BF4T_MMP1: BioMAP Diversity Plus: BF4T Assay for Matrix Metallopeptidase 1 (MMP1) Biomarker Activity (AID 2284270). As to conditions: primary human bronchial epithelial cells with fibroblasts. How it is done:
BSK_BF4T is a cell-based, multiplexed-readout assay that uses bronchial epithelial cells and dermal fibroblasts, a human vascular primary cell, with measurements taken at 24 hours after chemical dosing in a microplate: 96-well plate.BSK_BF4T_MMP1 is an assay component measured in the BSK_BF4T assay. It measures MMP-1 antibody related to regulation of gene expression using ELISA technology.Data from the assay component BSK_BF4T_MMP1 was analyzed at the endpoint, BSK_BF4T_MMP1, in the positive analysis fitting direction relative to DMSO as the negative control and baseline of activity. Using a type of binding reporter, gain or loss-of-signal activity can be used to understand protein changes. […]
The levels of cell surface (or secreted, indicated by the prefix "s") biomarker endpoints were measured by ELISA. Overt cytotoxicity to cells in confluent adherent cultures (all systems other than the BT system) was assessed by measuring total protein levels using sulforhodamine B (SRB) staining in parallel cultures at the time of biomarker measurements, indicated as SRB endpoints. For proliferation assays for adherent cell types, individual cell types are cultured at sub-confluence and relative cell numbers quantified by SRB staining at time points optimized for each system (48 h: 3C and CASM3C systems; 72 h: BT and HDF3CGF systems; 96 h: SAg system). […] Plates were read after 6 h.

Read-out in test [5]: Matrix Metallopeptidase 3 (MMP3), MMP3 (gene 4314)
The test is described as follows: BSK_BF4T_MMP3: BioMAP Diversity Plus: BF4T Assay for Matrix Metallopeptidase 3 (MMP3) Biomarker Activity (AID 2284271). As to conditions: primary human bronchial epithelial cells with fibroblasts. A digest of the protocol: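 MMP-3 level read by ELISA after 24 h chemical exposure of bronchial epithelial cell/dermal fibroblast co-cultures, fitted upward relative to DMSO. Parallel cultures stained with 0.1% SRB after TCA fixation gauge overt cytotoxicity.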

Read-out in test [6]: Tissue plasminogen activator (tPA), PLAT (gene 5327)
The experiment in a line: BSK_BF4T_tPA: BioMAP Diversity Plus: BF4T Assay for Tissue plasminogen activator (tPA) Biomarker Activity (AID 2284272). To be noted: primary human bronchial epithelial cells with fibroblasts. A digest of the protocol:
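tPA level quantified by ELISA at 24 h post-treatment in bronchial epithelial/dermal fibroblast co-cultures, gain of signal scored against DMSO baseline. Parallel cultures stained with 0.1% SRB (560 nm) to flag overt cytotoxicity.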

Read-out in test [7]: Plasminogen Activator Inhibitor-1 (PAI1), SERPINE1 (gene 5054)
The test is described as follows: BSK_BF4T_PAI1: BioMAP Diversity Plus: BF4T Assay for Plasminogen Activator Inhibitor-1 (PAI1) Biomarker Activity (AID 2284273). As to conditions: primary human bronchial epithelial cells with fibroblasts. A digest of the protocol:
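PAI-1 levels quantified by ELISA 24 h post-dosing in bronchial epithelial cell plus dermal fibroblast cultures. Signal gain referenced to DMSO baseline. Sulforhodamine B total-protein staining of parallel wells checked cytotoxicity.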

Test [8] is described as follows: BSK_BF4T_SRB: Viability Assessment in the BioMAP Diversity Plus: BF4T Assay (AID 2284274). As to conditions: primary human bronchial epithelial cells with fibroblasts. A digest of the protocol:
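Cytotoxicity measured as total protein: cells fixed with 10% TCA, stained with 0.1% SRB, read at 560 nm. Bronchial epithelial/dermal fibroblast co-culture, 24 h after dosing, with positive-direction fitting relative to DMSO.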

Read-out in test [9]: urokinase Plasminogen Activator (uPA), PLAU (gene 5328)
The test is described as follows: BSK_BF4T_uPA: BioMAP Diversity Plus: BF4T Assay for urokinase Plasminogen Activator (uPA) Biomarker Activity (AID 2284275). To be noted: primary human bronchial epithelial cells with fibroblasts. Put shortly: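 uPA levels measured by ELISA at 24 hours in BF4T cultures (bronchial epithelial cells plus dermal fibroblasts) and compared with DMSO; cytotoxicity tracked in parallel cultures by sulforhodamine B staining.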

Read-out in test [10]: Matrix Metallopeptidase 9 (MMP9), MMP9 (gene 4318)
The experiment in a line: BSK_BF4T_MMP9: BioMAP Diversity Plus: BF4T Assay for Matrix Metallopeptidase 9 (MMP9) Biomarker Activity (AID 2284276). As to conditions: primary human bronchial epithelial cells with fibroblasts. A digest of the protocol:
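MMP-9 levels were measured by ELISA after 24 h exposure of bronchial epithelial cell/dermal fibroblast co-cultures, with DMSO as baseline. Parallel cultures were stained with 0.1% SRB after TCA fixation, read at 560 nm, to flag overt cytotoxicity.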

Where “and” joins values, the source holds several entries; their conditions need not be identical. Equal entries are not always repeated. Calls of active or inactive are those of the source. The calls were made as follows: active = hit-call score of the fitted dose curve at least 0.9, where 1 is the maximum; inactive = score below 0.9.

For `CCc1cccc(C)c1N(C(=O)CS(=O)(=O)O)C(C)COC` (configuration not stated), the result in [1], in test [2] and in test [3] was inactive.
As to `CCCCC1C(=O)N(c2ccccc2)N(c2ccccc2)C1=O`, the result in [1], in test [2] and in test [3] was inactive.
By AC50 is commonly meant the midpoint of the concentration-response curve, whichever way the signal moves. With `Oc1c(Cl)cc(Cl)c(Cl)c1Cl`, the result in [2] was inactive. Moreover, in test [3], the AC50 is 33 µM (active).
Taken in the same sequence, the figures for `CC/C=C\CCOC(=O)c1ccccc1O` were “inactive” and 35.5 µM (active).
Turning to `CC(Cl)COP(=O)(OCC(C)Cl)OCC(C)Cl` (configuration not stated), the outcome in test [2] and in test [3] was inactive.
Consider `Nc1cccc(N)n1`, for which the result in test [2] and in [3] was inactive.
Consider `C=CC(=O)NCOCCCC`, for which the outcome in test [2] and in test [3] was inactive.
For `CCCCCCCO`, the result in [2] and in [3] was inactive.
Turning to `C=C(C)C(=O)OCCCCCCCCCCCC`, the result in [2] and in test [3] was inactive.
Take `CC(C)c1cccc(C(C)C)c1N`: the result in test [2] and in test [3] was inactive.
With `c1ccc2sc(SSN3CCOCC3)nc2c1`, the AC50 in test [2] is 4.91 µM (active); in test [3], 31.5 µM (active).
Consider `O=C(O)C(F)(F)C(F)(F)C(F)(F)C(F)(F)C(=O)O`, for which the result in test [2], in test [3], in test [4], in test [5], in test [6] and in test [7] was inactive. In addition, the outcome in test [8], in test [9] and in test [10] was inactive.
Turning to `CC=C(C)C(C)=O`, the outcome in [2] and in [3] was inactive.
For the compound `CCCCCCOC(=O)CCCCC(=O)OCCCCCC`, the result in [2] and in test [3] was inactive.
In the case of `CCCCCCC=O`, the result in [2] and in [3] was inactive.
Turning to `COc1ccc(C(=O)/C(Br)=C\C(=O)O)cc1`, in test [2], the AC50 was 16.1 µM (active) and 20 µM (active). Moreover, the outcome in test [3] was inactive.
As to `CC(C)[N+](C)(CCOC(=O)C1c2ccccc2Oc2ccccc21)C(C)C`, the outcome in [2] and in test [3] was inactive.
As to `CCOC(=O)/C=C\C(=O)OCC`, the result in [2] and in test [3] was inactive.
Take `O=C(Cl)c1c(Cl)c(Cl)c(C(=O)Cl)c(Cl)c1Cl`: the outcome in test [2] and in test [3] was inactive.
In the case of `CCC1(C)C(=O)N(Cl)C(=O)N1Cl` (configuration not stated), the result in test [2] and in [3] was inactive.
As to `O=C1CCCCCCCCCCCN1`, the outcome in [2] and in test [3] was inactive.
Take `C[N+](C)(C)CCCNS(=O)(=O)C(F)(F)C(F)(F)C(F)(F)C(F)(F)C(F)(F)C(F)(F)C(F)(F)C(F)(F)F`: the AC50 is 49.2 µM (active) and 41 µM (active) in test [2]; 52.2 µM (active) and 51.4 µM (active) in test [5]; 8.18 µM (active) and 7.16 µM (active) in test [6]; 9.46 µM (active) and 30 µM (active) in test [10]. Besides, the result in test [3], in [4], in test [7], in test [8] and in [9] was inactive.
As for `CCOC(=O)C1=NOC(c2ccccc2)(c2ccccc2)C1`, the outcome in [2] and in test [3] was inactive.
Consider `CC1(C)CC(O)CC(C)(C)N1[O]`, for which the outcome in test [2] and in [3] was inactive.
For the compound `C=CC(=O)OCCCCCCCC(C)C`, the result in test [2] and in test [3] was inactive.
`CCOC(=O)C1=NN(c2ccc(Cl)cc2Cl)C(C)(C(=O)OCC)C1` (configuration not stated): the outcome in [2] and in test [3] was inactive.
For `C=CC(=O)OCCCCCCOC(=O)C=C`, the half-maximal activity concentration (AC50) was 4.83 µM (active) in test [2] and 29.4 µM (active) in test [3].
Turning to `CCNc1nc(NC(C)(C)C)nc(OC)n1`, the result in test [2] and in [3] was inactive.
